TSG101-PTAP inh – blocks PTAP/TSG101 interaction to inhibit HIV-1 budding | Q99816 | Fluorescence polarization, FITC-PTAP peptide / Tsg101 binding | Potency, µM (series often up to 115 µM), for inactives: top-dose activity change, negative = inhibition, most hits filed as inhibitors | 340,000 tested, under 10 active | AID 493005; active means well fitted inhibition curve with a large enough effect in the main read-out, with a control signal flat, not every such curve was filed as active; inconclusive means small, poorly fitted or top-dose-only effect, or effect the other way, or a change in a side signal; inactive means no such curve, though single readings can be large or run the other way; further: potency means the concentration at half of the fitted maximal effect; % of control where 0% means no effect
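Steps: Tsg101 binding domain dispensed (10 uM final), compounds pinned in DMSO, FITC-labeled PTAP-motif peptide added (50 nM final); after 20 min binding at room temperature, polarization measured.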
KCNH2 3.1 block – blocks the human KCNH2 3.1 channel isoform | AID 720553 | 0.95% of 340,000 active | U2OS KCNH2 3.1, thallium flux FluxOr; stronger effect = lower value | activity change, % (tested at about 1.8 µM);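 active means maximum activity change below -70%; inconclusive means maximum activity change from -70% to -50%; inactive means maximum activity change above -50%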;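 further: thallium influx rate constant from kinetic fluorescence after stimulation buffer; on the % scale 0 is the no-effect control and ±100 the full control effect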
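U2OS cells transduced with KCNH2 3.1 mutant virus (1.77 x 10^8 /mL, 4 h), plated overnight at 37 C, loaded 45 min with FluxOr dye plus Red40 quencher. Thallium flux rate constant from kinetic reads after stimulation buffer, normalised to controls.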
hERG WT inh – blocks the wildtype human KCNH2 potassium channel | Q12809 | U2OS, BacMam KCNH2, thallium flux FluxOr; stronger effect = lower value | activity change, % at 1.84 µM | 0.37% of 340,000 active;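 active means maximum activity change below -70%; inconclusive means maximum activity change between -70% and -50%; inactive means maximum activity change above -50%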; further: on the % scale 0 is the no-effect control and ±100 the full control effect
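U2OS cells were transduced with wild-type KCNH2 virus (2.03 x 10^8 / mL) for 4 h at room temperature, then cultured overnight at 37 C. Thallium flux was read with FluxOr dye. Rate constants were normalized to DMSO controls.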
Tb PFK inh-1 – blocks T. brucei phosphofructokinase; T. brucei PFK, ADP-Glo luminescence; Potency, µM (highest dose often 57.5 µM), inactives show at the top dose activity, negative = inhibition, usual class: inhibitors; 0.17% of 330,000 active; AID 485367; O15648;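 further: potency means the concentration at half of the fitted maximal effect; 0% = uninhibited 1x PFK enzyme wells and -100% = no-enzyme wells; nearly all actives have a fitted effect of over 60% in size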
Target sequence (O15648 whole entry, looked up): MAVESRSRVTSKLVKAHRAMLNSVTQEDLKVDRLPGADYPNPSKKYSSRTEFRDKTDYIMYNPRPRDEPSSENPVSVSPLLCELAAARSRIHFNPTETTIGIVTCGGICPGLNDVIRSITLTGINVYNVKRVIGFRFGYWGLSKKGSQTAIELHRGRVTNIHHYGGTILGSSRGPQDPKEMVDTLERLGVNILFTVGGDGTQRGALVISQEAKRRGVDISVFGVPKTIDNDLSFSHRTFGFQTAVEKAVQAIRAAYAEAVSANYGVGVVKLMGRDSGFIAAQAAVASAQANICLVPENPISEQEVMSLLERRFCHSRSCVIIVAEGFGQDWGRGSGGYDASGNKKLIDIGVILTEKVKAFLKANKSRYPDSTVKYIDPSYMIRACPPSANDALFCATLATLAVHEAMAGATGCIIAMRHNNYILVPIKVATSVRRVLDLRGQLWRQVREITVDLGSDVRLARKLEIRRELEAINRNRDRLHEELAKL
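In TEA buffer at pH 8.0 with 5 mM MgCl2, enzyme (1.25 nM) converted F6P (0.5 mM) and ATP (0.1 mM) for 45 min at room temperature. ADP product was read by luciferase luminescence.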
Tb PFK KinaseGlo – orthogonal confirmation of T. brucei phosphofructokinase inhibitors; shares compounds with Tb PFK inh-1; Tb PFK enzyme, ATP depletion, Kinase-Glo Plus luminescence; Potency, µM (series often up to 57.5 µM), inactives show at the highest dose inhibition; 47% of 1,100 active; calls by dose curve; further: potency means the concentration at half of the fitted maximal effect; nearly all actives have a fitted effect of over 60% in size
Tb PFK inh-2 – validation of T. brucei phosphofructokinase inhibitors; shares compounds with Tb PFK inh-1; purified T. brucei PFK, ADP-Glo luminescence, 45 min; Potency, µM (doses to about 57.5 µM), inactives show at the highest dose activity change, negative = inhibition, actives largely listed as inhibitors; 41% of 1,100 active; AID 504637;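 further: potency means the concentration at half of the fitted maximal effect; plate controls were full PFK enzyme control for no effect and no enzyme control for full effect; nearly all actives have a fitted effect of over 60% in size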
Active calls of the source: *; i = inactive; u = inconclusive; x = not tested or not shown. Rows were chosen to be rich in hits. Some 1.2% of all compounds tested hit in one or more screens of this group. Unless noted, the call rests on the fitted dose curve; in most records, active means well fitted inhibition curve with a large enough effect; inconclusive means small, poorly fitted or top-dose-only effect, or effect the other way; inactive means flat fitted curve, though single readings scatter.

SMILES	TSG101-PTAP inh	KCNH2 3.1 block	hERG WT inh	Tb PFK inh-1	Tb PFK KinaseGlo	Tb PFK inh-2
O=C(NCc1cccnc1)Nc1ccccc1Cl	-8.2%	13.5	-2.7	-3.8%	x	x
O=C(NN=Cc1ccc(N(CCCl)CCCl)cc1)c1cccnc1	-4.5%	17.5	-2.5	x	x	x
CNC(=S)NNC(=O)c1cccn(Cc2ccc(Cl)c(Cl)c2)c1=O	-0.6%	-0.2	2.8	8.49µM*	2.69µM*	8.49µM*
O=C(O)c1ccc(NCc2cccc(Br)c2)cc1	-5.4%	3.2	4.5	21.3µM*	12µM*	23.9µM*
CC1([N+](=O)[O-])COP(=O)(NC2CC2)OC1 (configuration not stated)	-2.9%	-9.9	-3.9	x	x	x
O=C(/C=C/c1ccc(Br)cc1)NC(=S)N1C[C@H]2C[C@H](C1)c1cccc(=O)n1C2	-2.2%	2.4	1.4	0.0%	x	x
Oc1cc2c(cc1O)[C@H]1c3ccc(O)c(O)c3OC[C@@]1(O)C2	1.0%	-8.3	-6.4	u	u	u
CC(=O)Oc1ccc(CC(C(=O)O)N2C(=O)c3ccccc3C2=O)cc1 (configuration not stated)	-4.7%	3.1	-9.9	u	16.9µM*	u
CC(C)(C)c1cc(OC(=O)Cc2ccccc2)ccc1O	-5.3%	-4.4	-3.2	0.2%	x	x
Cc1cccc(C)c1NCc1n[nH]c(=S)n1-c1ccccc1	-2.8%	-3.2	-1.2	u	3.01µM*	7.57µM*
COc1ccc(NC(=O)N2C[C@@H]3C[C@@H](C2)c2cccc(=O)n2C3)cc1	0.0%	-1.0	3.0	-2.4%	x	x
CC(C)(O)C(=O)Nc1ccc([N+](=O)[O-])c(C(F)(F)F)c1	-3.4%	-1.0	-2.4	-4.8%	x	x
O=C(NCc1ccccc1)c1cccn(Cc2cccc(Cl)c2)c1=O	-3.8%	-7.3	3.4	0.4%	x	x
COC1/C=C/C=C(\C)Cc2cc(O)c(Cl)c(c2)N(C)C(=O)CC(OC(=O)C(C)C)C2(C)OC2C(C)C2CC1(O)NC(=O)O2 (configuration not stated)	1.1%	-6.3	-8.8	x	x	x
CCOc1ccc(Cl)cc1CNCCc1ccc(F)cc1	-1.7%	-2.1	31.2	1.7%	x	x
Brc1cccc(CNCCc2ccc3c(c2)OCO3)c1	0.0%	-18.6	8.9	-23.1%	x	x
CCn1c(C)c(CS(=O)(=O)c2ccccc2)[nH]c1=O	-1.7%	-5.3	7.5	u	-23.7%	u
O=C(NNC(=O)c1ccc2nonc2c1)Nc1ccc(Cl)cc1	-0.5%	23.3	-12.1	15.1µM*	u	u
O=C(OCc1cccc(C(F)(F)F)c1)c1ccc[nH]c1=O	-2.3%	9.7	12.4	6.01µM*	3.01µM*	5.36µM*
Cn1c(N)c(C(=O)COC(=O)Cc2ccc(Cl)c(Cl)c2)c(=O)n(C)c1=O	-2.9%	-37.6	-0.6	9.53µM*	6.75µM*	12µM*
O=C(O)/C=C\C(=O)Nc1ccc(N2CCN(c3ccc(Cl)c(Cl)c3)CC2)cc1	-6.1%	16.1	i	u	5.36µM*	10.7µM*
COc1cc2c(cc1OC)CN(c1ccc([N+](=O)[O-])c(C(F)(F)F)c1)CC2	-12.0%	-4.6	-4.6	u	u	u
Fc1ccc(NC(=S)Nc2ccccc2N2CCOCC2)cc1Cl	-2.3%	5.7	1.0	u	4.7%	3.6%
CCC(=O)Nc1ccccc1	-0.6%	-3.5	0.5	4.4%	x	x
CC(C)c1ccccc1OCC(=O)N1CCCN(C)CC1	-2.6%	11.6	-2.2	1.7%	x	x
O=C(NCc1ccc(C(=O)N2CCC3(CC2)OCCO3)cc1)c1cccc(Br)c1	-5.5%	16.1	-12.9	-0.4%	x	x
CC(=O)OC1=CC[C@H]2[C@@H]3CC[C@H]4C[C@H](OC(C)=O)[C@@H](OC(C)=O)C[C@]4(C)[C@H]3CC[C@]12C	-0.8%	0.3	-16.0	-0.9%	x	x
C[C@H](CO)N1C[C@H](C)[C@@H](CN(C)C(=O)Oc2ccc3ccccc3c2)OCc2cnnn2CCCC1=O	x	1.5	-7.1	x	x	x
CC(=O)NC(C)c1ccc(Cl)c(Cl)c1 (configuration not stated)	-8.0%	9.1	-10.1	u	21.3µM*	30.1µM*
